Tcruzi prolif: inhibitors of T. cruzi proliferation; T. cruzi beta-gal in NIH3T3, GalScreen luminescence, 90 h; inhibition, % at 8.34 µM; 77,000 compounds, 5.9% hits;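 active = mean inhibition above about 93%, with at least 55% of replicates each passing it, limit read from the data, passing the limit was not always enough; inconclusive = only one of those two conditions holds; inactive = neither condition holds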
Pf Dd2 growth: inhibitors of Plasmodium falciparum Dd2 growth. P. falciparum Dd2 growth, SYBR Green, 72 h; hits give low values. activity change, % at 10 µM. 94,000 compounds, 2.3% hits; in the data active = activity change below about -80%; inconclusive = no clear call, values can overlap the other calls
C diff growth: inhibitors of Clostridium difficile growth; Clostridium difficile clinical isolate growth, OD600, 24 h; hits give low values; growth activity, negative = inhibition, % at 16 µg/mL (by protocol); 86,000 compounds, 0.25% hits; AID 1259249;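 active = mean growth activity at or below -80% and every replicate also at or below -80%; inconclusive = mean at or below -80% but some replicate above -80%; inactive = mean growth activity above -80%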
Numbers stand for hits; 0 = inactive; ? = inconclusive; - = no result shown. Hits are enriched below; roughly 6.7% of the tested compounds scored in any of these assays.

SMILES	Tcruzi prolif	Pf Dd2 growth	C diff growth
C/C=C/c1cnc2c(c1)C(=O)N([C@H](C)CO)C[C@H](C)[C@@H](CN(C)C(=O)C1CCC1)O2	0	0	-
C[C@@H]1CN([C@H](C)CO)C(=O)c2cccc(NS(=O)(=O)c3ccc(F)cc3)c2O[C@H]1CN(C)Cc1ccc(C(=O)Nc2ccccc2N)cc1	-	0	0
C[C@H](CO)N1C[C@H](C)[C@@H](CN(C)Cc2ccc(C(F)(F)F)cc2)Oc2ccc(NC(=O)Nc3ccc(C(F)(F)F)cc3)cc2C1=O	0	0	0
COc1ccc(S(=O)(=O)Nc2ccc3c(c2)C(=O)N([C@@H](C)CO)C[C@H](C)[C@@H](CN(C)Cc2ccc(Cl)c(Cl)c2)OCCCC[C@@H](C)O3)cc1	0	-91.1	0
CO[C@H]1CN(C)C(=O)c2ccc(NC(=O)c3ccccc3)cc2OC[C@@H](C)NC[C@@H]1C	-	0	-
CO[C@@H]1CN(C)C(=O)c2ccc(NC(=O)c3ccc(F)cc3)cc2OC[C@@H](C)NC[C@@H]1C	-	0	0
COc1ccccc1-c1ccc2n(c1=O)C[C@H]1[C@H](CO)[C@@H](C(=O)NCC3CC3)N(S(C)(=O)=O)[C@@H]21	0	-	0
C[C@H]1CN([C@@H](C)CO)C(=O)c2c(c3ccccc3n2C)-c2ccccc2CO[C@@H]1CN(C)S(=O)(=O)c1cccs1	0	-86	0
Cc1ccc(S(=O)(=O)Nc2ccc3c(c2)CC(=O)N([C@H](C)CO)C[C@H](C)[C@H](CN(C)Cc2ccc(C(=O)Nc4ccccc4N)cc2)O3)cc1	0	-88.1	0
COc1ccc(CN(C)C[C@@H]2OCCCC[C@H](C)Oc3ccc(NC(=O)Nc4ccc(C(F)(F)F)cc4)cc3C(=O)N([C@@H](C)CO)C[C@H]2C)cc1	0	0	-83.2
O=C(C[C@H]1CC[C@@H]2[C@H](COC[C@H](O)CN2C(=O)c2cccnc2)O1)Nc1ccc(-c2ccccc2)cc1	0	0	0
CCCC#Cc1ccc2c(c1)O[C@H](CN(C)C(=O)CC1CC1)[C@H](C)CN([C@H](C)CO)S2(=O)=O	0	0	0
Cc1ccc(S(=O)(=O)N(C)C[C@@H]2OCCCC[C@H](C)Oc3ccc(NC(=O)C4CCCCC4)cc3C(=O)N([C@H](C)CO)C[C@@H]2C)cc1	0	0	0
CCCC#Cc1ccc2c(c1)O[C@@H](CN(C)C(=O)C1CCC1)[C@H](C)CN([C@@H](C)CO)S2(=O)=O	0	0	0
CC(C)CC#Cc1ccc([C@H]2[C@@H](CO)N3C(=O)CN(C(=O)Cc4ccccc4)C[C@H]23)cc1	-	-85	0
C[C@@H]1CN([C@H](C)CO)C(=O)c2c(c3ccccc3n2C)-c2ccccc2CO[C@H]1CN(C)C(=O)[C@H](C)c1ccccc1	-	-84	0
CCCC(=O)Nc1ccc2c(c1)OC[C@@H](C)N(CCC)C[C@H](C)[C@H](OC)CN(C)C2=O	0	0	0
CO[C@@H]1CN(C)C(=O)c2cc(NS(=O)(=O)c3cn(C)cn3)ccc2OC[C@H](C)N(CCC(F)(F)F)C[C@H]1C	0	0	0
COc1ccc2c3c([nH]c2c1)[C@H](CO)N(C(=O)Nc1ccccc1F)CC31CCN(C(C)=O)CC1	-	0	0
C[C@@H]1CN([C@@H](C)CO)C(=O)Cc2cc(NC(=O)Nc3ccc(C(F)(F)F)cc3)ccc2O[C@@H]1CN(C)CC1CC1	0	-83	0
CS(=O)(=O)N(CC1CCC1)C[C@@H]1N[C@@H](CO)[C@@H]1c1ccccc1	0	0	0
COc1cccc(-c2cnc3c(c2)C(=O)N([C@@H](C)CO)C[C@@H](C)[C@@H](CN(C)C(=O)CN(C)C)O3)c1	0	0	0
C[C@@H]1CN([C@@H](C)CO)C(=O)c2cc(NC(=O)Nc3ccc4c(c3)OCO4)ccc2O[C@@H](C)CCCCO[C@@H]1CN(C)C(=O)NC1CCCCC1	0	0	0
C[C@H](CO)N1C[C@H](C)[C@@H](CN(C)CC2CCCCC2)Oc2ccc(NC(=O)CCC(F)(F)F)cc2CC1=O	0	0	0
COc1ccc(-c2ccc3c(c2)O[C@H](CN(C)Cc2cccnc2)[C@H](C)CN([C@@H](C)CO)S3(=O)=O)cc1	-	0	0
SMILES	Tcruzi prolif	Pf Dd2 growth	C diff growth
C[C@@H]1CN([C@H](C)CO)C(=O)c2cccc(NC(=O)c3cnccn3)c2O[C@H]1CN(C)Cc1ccc(C(=O)Nc2ccccc2N)cc1	-	-91	0
C[C@@H]1CN([C@@H](C)CO)C(=O)c2cc(C#Cc3cccc(F)c3)cnc2O[C@@H]1CN(C)C(=O)C1CCCCC1	0	-86	-
CCC(=O)N(C)C[C@@H]1Oc2cc(C#CC3(O)CCCC3)ccc2S(=O)(=O)N([C@@H](C)CO)C[C@H]1C	0	0	0
CCCNC(=O)N1CCC2(CC1)CN(C(C)=O)[C@H](CO)c1c2c2ccc(OC)cc2n1C	-	0	0
COc1ccc2c3c(n(C)c2c1)[C@H](CO)N(Cc1ccccc1)CC31CCN(S(=O)(=O)c2ccc(C)cc2)CC1	-	-84.3	0
C[C@H]1CCCCO[C@H](CN(C)Cc2ccc(C(F)(F)F)cc2)[C@@H](C)CN([C@@H](C)CO)C(=O)c2cc(NC(=O)CCCN(C)C)ccc2O1	0	-85.8	0
C[C@@H]1CN([C@H](C)CO)C(=O)c2cccc(NC(=O)c3ccc(-c4nccs4)cc3)c2O[C@H]1CN(C)Cc1ccc(Oc2ccccc2)cc1	0	0	-
C[C@H]1CCCCO[C@H](CN(C)S(C)(=O)=O)[C@@H](C)CN([C@@H](C)CO)C(=O)c2cc(NS(C)(=O)=O)ccc2O1	0	0	0
O=C(Nc1cccc(F)c1)N1CCCCN2[C@H](CO)[C@H](c3ccc(C#Cc4cccnc4)cc3)[C@@H]2C1	0	0	0
C[C@H]1CN([C@@H](C)CO)C(=O)c2cc(NC(=O)Cc3cn(C)c4ccccc34)ccc2O[C@H]1CN(C)S(=O)(=O)c1cccs1	0	-90	-
C[C@@H]1CCCCO[C@H](CN(C)C(=O)Nc2ccc(C(F)(F)F)cc2)[C@@H](C)CN([C@@H](C)CO)C(=O)c2cc(NS(=O)(=O)c3ccccc3)ccc2O1	0	-84	0
COc1ccc2c3c(n(C)c2c1)[C@H](CO)N(C(=O)Nc1ccc(F)cc1)CC31CN(C)C1	-	0	0
COCC#Cc1ccc2c(c1)O[C@H](CN(C)Cc1ccc3c(c1)OCO3)[C@@H](C)CN([C@@H](C)CO)S2(=O)=O	-	0	0
C[C@H](CO)N1C[C@H](C)[C@H](CN(C)C(=O)C2CCC2)Oc2ncc(-c3ccncc3)cc2C1=O	0	0	-
C[C@@H]1CN([C@@H](C)CO)C(=O)c2cccc(NC(=O)Nc3cccc4ccccc34)c2O[C@@H]1CN(C)Cc1ccc(C(=O)Nc2ccccc2N)cc1	-	-92.4	0
C[C@H]1CN([C@@H](C)CO)C(=O)c2c(c3ccccc3n2C)-c2ccccc2CO[C@H]1CN(C)Cc1ccc(O)cc1	-	0	0
O=C(Cc1ccccn1)N1CC(=O)N2[C@@H](CO)[C@@H](c3ccc(-c4ccc(F)cc4)cc3)[C@@H]2C1	-	0	0
Cc1ccc(S(=O)(=O)N(C)C[C@@H]2Oc3ccc(NS(=O)(=O)c4cn(C)cn4)cc3CC(=O)N([C@@H](C)CO)C[C@H]2C)cc1	0	0	-
CO[C@H]1CN(C)C(=O)c2cc(NC(=O)C3CCOCC3)ccc2OC[C@@H](C)N(C(=O)c2ccccc2)C[C@H]1C	0	-	-
COc1ccc2c3c(n(C)c2c1)[C@@H](CO)NCC31CN(C(=O)c2ccc(F)cc2)C1	-	0	-
CN1C(=O)c2cc(NC(=O)C3CCOCC3)ccc2OC[C@@H]2O[C@H](CC(=O)NC3CCCC3)CC[C@H]21	0	0	0
C[C@@H]1CN([C@H](C)CO)C(=O)c2cc(C#Cc3ccc(F)cc3)cnc2O[C@@H]1CN(C)S(C)(=O)=O	0	0	0

Screening data from PubChem BioAssay.
